# Experimental data as given in PubChem BioAssay AID1347076 (National Center for Advancing Translational Sciences (NCATS), 2019).
# Screen size: about 400,000 compounds; about 13,000 (3.2%) were called active. Another 18% or so got no clear call; they are omitted. The sample as a whole holds a higher share of actives than the screen did. Unmarked numbers belong to inactive results. Calls come from the whole dose curve; as a rule, active = well fitted cell-killing curve with a large enough effect; inconclusive = small, poorly fitted or top-dose-only effect, or effect the other way; inactive = flat fitted curve, though single readings scatter.
# Assay: qHTS assay for MDR1-selective chemotherapeutics: Primary screen using the drug-selected MDR subline cells KB-V1; note: nearly all actives have a fitted effect of over 60% in size
# Details: KB-V1 MDR cells viability, CellTiter-Glo, 72 h; series mostly up to 46.1 µM; activity change, negative = cytotoxicity: at the top concentration
# How it was run: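 Compound-treated KB-V1 multidrug-resistant cells, 72 h, 37 degrees C; viability by CellTiter-Glo. Fitted qHTS curves give the values.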
# % is set by controls: 0 for no effect and ±100 for the full control effect; potency is the fitted concentration of half-maximal effect.
Structure (SMILES),"activity change, negative = cytotoxicity [%]",Potency
Cc1ccc(Nc2nnc(SCC(=O)c3cc4ccccc4o3)s2)cc1C,,20.6 µM (active)
C=CCn1c(CCc2ccc(OC(C)C)cc2)n[nH]c1=S,-20.5,
Cc1cc(C(=O)CSc2nc(N)cc(=O)[nH]2)c(C)n1CCc1ccc(Cl)cc1,3.44,
COc1cc(NC(=O)C2=C(C)OCCS2)c(Cl)cc1C(=O)NCCCN1CCCC(C)C1 (configuration not stated),-18.3,
COc1ccccc1NC(=O)C(CC(=O)O)Cc1cc(C)cc(C)c1 (configuration not stated),22.5,
CC1CCN(C(=O)c2cccc(S(=O)(=O)N3CCCc4ccccc43)c2)CC1,-25.6,
O=C(OCC(=O)N1CCCCCC1)c1cccc(Cl)c1Cl,1.14,
COC(=O)c1cc(C(=O)OC)cc(N2C(=O)CC(N3CCN(c4ccccc4)CC3)C2=O)c1 (configuration not stated),0.274,
Cc1c(C)c(C)c2[nH]c(=S)[nH]c2c1C,,3.66 µM (active)
CCC(C(=O)Nc1c(C)cccc1C)n1c(-c2cc(C)cs2)nc2ccccc21 (configuration not stated),-20.7,
O=C(O)C(c1ccccc1)N1C(=O)/C(=C\c2ccc(-c3cccc(Cl)c3)o2)SC1=S (configuration not stated),3.2,
Cc1cc(C)c(S(=O)(=O)NCC(c2ccc3c(c2)OCO3)N2CCOCC2)c(C)c1 (configuration not stated),,10.3 µM (active)
CCC(=O)Nc1c(S(=O)(=O)c2ccccc2)c2nc3ccccc3nc2n1Cc1ccccc1,,4.11 µM (active)
Cc1nnc(NC(=O)CSc2nccn2-c2cccc(C)c2C)s1,,9.2 µM (active)
COC(=O)c1ccccc1NC(=O)c1cnn(-c2ccc(F)cc2)c1-n1cccc1,-36.6,
Cc1ccc(S(=O)(=O)N(C)C)cc1NC(=O)/C=C/c1cccs1,,14.6 µM (active)
OC[C@H]1O[C@@H](c2nc(-c3nc(-c4ccc(F)cc4)no3)cs2)[C@H](O)[C@@H](O)[C@H]1O,-0.61,
COCCNCCOCCOc1cccc(OC)c1,7.45,
O=C(COc1ccccc1Cl)N1N=C(c2cccs2)CC1c1ccco1 (configuration not stated),-25.9,
CN(C)S(=O)(=O)c1cccc(NC(=O)COC(=O)/C=C/c2cccs2)c1,15.2,
Cc1ccc(C(=O)N/C(=C\c2cn(C)c3ccccc23)C(=O)N2CCN(C)CC2)cc1,7.97,
CC1CCCCN1C(=O)CCS(=O)(=O)Cc1ccccc1 (configuration not stated),27.6,
COc1ccc(-c2ccc3ncnc(NCc4cccs4)c3c2)cc1OC,12.9,
CCc1nc2cccnc2n1-c1ccc(CC(=O)Nc2c(C)cccc2C)cc1,7.03,
Oc1ccc(Br)cc1/C=N/Nc1ccccn1,0.606,
Cc1cccc(CC(=O)Nc2cccc(-c3cn4cccnc4n3)c2)c1,11.6,

Structure (SMILES),"activity change, negative = cytotoxicity [%]",Potency
CC(C)(C)S(=O)N1Cc2cc(C(=O)NCCCN3CCOCC3)nc(-c3cccc(-c4cc5ccccc5o4)c3)c2[C@H]1CCO (some centres not stated),-18.9,
O=C(NCc1ccc(F)cc1)c1cc(C2CCCCN2C(=O)c2cccs2)on1 (configuration not stated),-6.97,
COC(=O)C[C@@H]1C=C[C@@H](NC(=O)c2ccc3c(c2)OCO3)[C@@H](CO)O1,2.17,
COc1ccc2c(CNCCc3ccccc3C)c(C(=O)O)n(Cc3ccccc3C)c2c1,3.86,
Cc1ccccc1S(=O)(=O)NC(=O)C1(C)CCN1C(=O)C1(c2ccc(Cl)cc2)CC1 (configuration not stated),19.1,
COc1ccccc1N1CC(O)=C(c2nc3ccccc3s2)C1=N,,10.3 µM (active)
COc1cccc(CNC(=O)CN2C(=O)NC(Cc3ccccc3)(c3ccccc3)C2=O)c1 (configuration not stated),-1.58,
CCOc1cc(N2CCOCC2)c(OCC)cc1NC(=O)COc1cccc2cccnc12,,5.17 µM (active)
Cc1ccc(S(=O)(=O)Cc2cc(-c3ccc(Cl)cc3)no2)cc1,-17.3,
Cc1ccc(C(=O)CSc2nc(-c3ccccc3)nc3c2CCCC3)c(C)c1,0,
CC(C)(C)OC(=O)N1CCN(C(=O)c2[nH]c(C(F)(F)F)nc2-c2ccccc2)CC1,-14.6,
Cc1ccc(C(=O)N/C(=C/c2ccc(-c3cccc([N+](=O)[O-])c3)o2)C(=O)NCCCN(C)C)cc1,-1.53,
C=CCC[C@H](CCCCC)OC(=O)/C=C/[C@H](O)[C@@H](O)C[C@@H](O)CC=C,-0.215,
CSc1ncc(Sc2ccccc2)c(C(=O)O)n1,0,
O=C(Nc1ccc(Cl)cc1)Nc1ccc(C(=O)N2CCOCC2)cc1,-1.12,
COc1ccc(Nc2cc(C(=O)NCCCN(C)c3ccccc3)c3ccccc3n2)c(OC)c1,3.15,
Cc1ccc(S(=O)(=O)N/N=C\c2cc3c(cc2[N+](=O)[O-])OCO3)cc1,-14.7,
O=C(OCC(=O)N1CCCCCC1)c1ccc(Br)c(S(=O)(=O)N2CCOCC2)c1,-25,
Cc1cc(C)cc(Nc2ncnc3onc(-c4ccc(F)cc4)c23)c1,-3.6,
O=C(OC1CC2CC1[C@H]1CCCCN1C2=O)N1CCOCC1 (some centres not stated),17.6,
CC(C)Cn1cc(-c2cncc3nccn23)cn1,3.33,
COc1ccc(-c2nc(CN3CCC(C(=O)NCc4ccccc4)CC3)c(C)o2)cc1OC,31.3,
O=C(CN1CCSc2ccccc21)N1CCN(c2ccccc2)CC1,0,
Cc1c(C(=O)Nc2ccccn2)oc2ccc(Br)cc12,,11.6 µM (active)
N#Cc1ccc(-c2nc3c(Cl)cc(C(F)(F)F)cn3c2Cc2ccccc2C(F)(F)F)cc1,-4.42,
Cc1cc2cc3c(N)[nH]nc3nc2cc1C,,7.31 µM (active)
